Experimental data: the supplement of paper PMC12632987

B1: usp_38_diff_out_14_2_95 (protein)
chain: GEEELKKAAKETKEVLKKAIEEAKELEKKVKEDPSQAEQARKELFKKWDEAGDAVGKLEKLLRENPEHKELNKKIIEEVNKLINELTKAALKALETLAEA
B2: usp_38_diff_out_14_2_80 (protein)
chain: AEEKLKKATEETLKVLKEAIKKAKELKKEVEADPSLAEKAREELLKAWDKAGDAVGALNKLIEENKEAKETRKKATEEVNKAIDELTKEVLEALQTAAEA
B3: usp_38_diff_out_14_2_87 (protein)
chain: AEEELKKATKETLKKLEEHIKLAKELAERVKKDPSTAEQAREELFASWDEVGDKVGALAKLIEENKEIPELRKKAIEEVNKKLTEATEATLAALELLAEA
B4: usp_38_diff_out_14_54_123 (protein)
chain: SEELEELLEEARRALEEARRALREAERLLREGGPLEEVREALDRAARAIGRLGEALRRARALATDPEVLKELERLEKEADELVDRYTELARRALEMEAER
B5: usp_38_diff_out_14_2_88 (protein)
chain: AEEELKKATEETLKKLEEGIKLAKELTKKVKEDPSQAEKAREELFKKHDEIGDAVGRLAKLIEEHKEIPALNKEAVEEVNKKLTEYTEETLKALELLAEA
B6: usp_38_diff_out_14_75_134 (protein)
chain: SEKEELEERLAALEARLEALVAEGVISGRLEVELGAVLHTARLAIEAGRLEEARRLLDIAEEALADPARAREILRANEDFIVSTHLRLELERLAAEEAAR
B7: usp_38_diff_out_14_2_82 (protein)
chain: AVEKIKKATEETLKVLEEAIKKFKELKKEVEADPSKAEEARKEILKAWDKAGDAVGALNKLIEENPEAKEENKEATKKVNEALTKLTKEALEALQAAAEA
B8: usp_38_diff_out_14_2_98 (protein)
chain: AEEELKKATEETLKVLDEAIKKAKELKERVKKDPSLAEEAREELFKAWDKAADAVGELAKLMEEHRELRELNKKAVEEVNKKLTELTEELLEALELAAEA
B9: usp_38_diff_out_14_54_124 (protein)
chain: MEELERLLEEAERALREAEEALERAERLLEEGGPLEEIRRELDRAARAIGRLGEALRRARALATDPEVKKRLEELEKKADELVDRYNELARRALEMEAER
B10: usp_38_diff_out_14_2_86 (protein)
chain: AEEELKKKTEETKKKLKEGIELAKKIKEEVKKDPSKAEELRKKLFEKHDEIGDKVGELAKLIEEHKEIPALRKEAVKEVNELLTEYTKALLEALEELAKA
B11: usp_38_diff_out_14_2_89 (protein)
chain: GEEELEKKTKETLEKLEELIELAKKIKEEVEKDPSKAEELRKELFKKWDEVGEKVGELAKLIEEHKELPELNKKAVKEVNEKLSEATKEILEALELLAEA
B12: usp_38_diff_out_14_75_135 (protein)
chain: SEREELERRLEELEERLARLVAEGVISGRTEVKLGAVLHVARLAIEEGRLEEARKLLEIVERALADPERADEILEENEDFIVSTYLELELRRLAEEEAKR
B13: usp_38_diff_out_14_54_127 (protein)
chain: DEEIKRLLEEARKYLEEAKKALAELKELVAAGAAPEEVFAAYDKAADAIAKAGEAIRRLMRLSTDPEVRKEAREIQEEADKLVDEMTEAVTAAQEKAAEA
B14: usp_38_diff_out_14_75_129 (protein)
chain: SEREKLEERLEAAEARLAALVAAGVISGRTEVKLGAVLHVARLAIEQGDLETAEKLLEIVEKALADPANADKILDENEDFIVSTYKELALRELEEEEKKR
B15: usp_38_diff_out_14_75_136 (protein)
chain: SEREELRARLAAARARLDALVAAGVISGRLEVELGAVLHVAALAIEAGDLETARRLLDIVEAALADPARAREILRAAEDFIVDAYKRLELRRIEEEEEER
B16: usp_38_diff_out_14_75_130 (protein)
chain: SMKEELEKRLEELEERLKELEEKGVLTGRTVVELGGVLYVARLAIEAGDLETAEKLLEIAEKALEDPENAKEILDENEDFIVSTHIELELRRIEEEEAAR
B17: usp_38_diff_out_14_2_83 (protein)
chain: MEEEIKEKTKETLEEIEKAIKELKELEKEVKKDPSKKEEAYKKAFEKWDKAADKVGELEKLLRENKENPELNKKAKEEINEKLTKLTEEALKLLETIAEV
B18: usp_38_diff_out_14_2_97 (protein)
chain: GKEELEKKFKETKKVLEEAIKKAKELKKEVEKDPSKAEEARKKLFEAWDKAADKVGELQKLLEENPEYKELNKKIIEEVNKLLTELTKAALEALELIAEA
B19: usp_38_diff_out_14_75_132 (protein)
chain: SEKEELEKRLEELEKRLEELEKEGKLTGRLVVELGGVLHVAREAIEAGKLETAKKLLEIAEQALEDPERAREILRENEDFIVDTYKELALEEIEKEEAER
B20: usp_38_diff_out_14_54_125 (protein)
chain: MEELEKLLKEAEKALKEAEKALAAAEALLEAGGPLAEIRALLDAAARAIGAAGEALRKARALATDPEVKKKLEELRKRADELVDRYNELARRALEREAAA
B21: usp_38_diff_out_14_2_99 (protein)
chain: AKEELEKATKETLKVLKEAIKKAKELLKEVKKDPSKAEEATKKLFEEWDKAADAVGKLAKLIEEHKEERKLNKEAIEKVNKELTELTKVTLEALEEAAKA
B22: usp_38_diff_out_14_2_90 (protein)
chain: GEEELKKKYEETKKTLEEAIKKAKELKEEVKKDPSKAEEARKRLFEEWDKAADKVGELEKLIRENPEHKELNKKIIEEVNKLITELTKAALEALEAIAEA
B23: usp_38_diff_out_14_75_131 (protein)
chain: SEREELERRLEELRARLAALEAAGVITGRKVVKLGGALHVAELAIRAGRLEEARKILDIVEEALDDPERADEILDENEDFIVDTYKELALAEIEAEEAAR
B24: usp_38_diff_out_14_2_81 (protein)
chain: AEEELKAATEKTLAVLDDAIKAAKELTKEVKKDPSLAEKAREKLLEEWDKAGDAVGELEKLILENKEAKETNKEAREKVNKKLDELTKAFLEALETAAEA
B25: usp_38_diff_out_14_54_128 (protein)
chain: DEEIERLLEEARKKLEELKKLKEELKKLVKAGASMEEIFAAYDKAADAAAAAGEAIRRLRKLSTDPEVKEEARKLEEEVNKLLDEVTELVTEALERAAER
B26: usp_38_diff_out_14_54_126 (protein)
chain: SERLRRLLEEARRKLAEAERYLEEAEKALEEGAPLEEIERLLDEAARALGAAARALREAATLATDPESRAELEELRARADELTDRYTELAREAFLRRLEE
B27: usp_38_diff_out_14_2_84 (protein)
chain: MEEEIKKKTKETLKKIEEAIKRAKELKERVKKDPSLKEKAREELFKEWDEAADKVGELEKLLRENKENPELNKKAREEVNKKLTELTEVALETLELIAEV
B28: usp_38_diff_out_14_2_92 (protein)
chain: GKEKLEEKFKETKEKLKEAIKKAKELKKEVKKDPSKAEEAREELFKAWDEAGDKVGELEKLLRENPEYKELNKKIKEEVNKLITELTEAALEALEEIAKA
B29: usp_38_diff_out_14_75_133 (protein)
chain: SEREELEKRLEELRARLAALVAAGVISGRLEVELGAVLYTAELAIEAGKLEEAKKLLDIAEAALDDPANAKAILDANEDFIVSTYKELELERIEREEEEE
B30: usp_38_diff_out_14_2_85 (protein)
chain: AEEKIKKATEKTLKKLEEAIKLAKELKEEVKKDPSKAEKAREELFKKWDEVGDAVGELAKLLEENKEIPALNKEANEKVNEKLTELTKATLEALEELAEA
B31: usp_38_diff_out_14_2_93 (protein)
chain: GEEELKKLFEETKKVLEEAIKRAEELTKEVKADPSQAEKARKELFKAWDEAGDKVGELQKKIEENKEHKELNKKIIKEVNELITKLTEAALAALEEIAAA
B32: usp_38_diff_out_14_2_94 (protein)
chain: GEEELKKKYEETLKVLEEAIKEAKKIKEEVKKDPSIAEEKRKELFEKWDEAADKVGELQKLLEENPEHKELNKKIIEEVNKKITELTKAALEALEELAKA

Target: T1, USP38, Q8NB14
T1 chain: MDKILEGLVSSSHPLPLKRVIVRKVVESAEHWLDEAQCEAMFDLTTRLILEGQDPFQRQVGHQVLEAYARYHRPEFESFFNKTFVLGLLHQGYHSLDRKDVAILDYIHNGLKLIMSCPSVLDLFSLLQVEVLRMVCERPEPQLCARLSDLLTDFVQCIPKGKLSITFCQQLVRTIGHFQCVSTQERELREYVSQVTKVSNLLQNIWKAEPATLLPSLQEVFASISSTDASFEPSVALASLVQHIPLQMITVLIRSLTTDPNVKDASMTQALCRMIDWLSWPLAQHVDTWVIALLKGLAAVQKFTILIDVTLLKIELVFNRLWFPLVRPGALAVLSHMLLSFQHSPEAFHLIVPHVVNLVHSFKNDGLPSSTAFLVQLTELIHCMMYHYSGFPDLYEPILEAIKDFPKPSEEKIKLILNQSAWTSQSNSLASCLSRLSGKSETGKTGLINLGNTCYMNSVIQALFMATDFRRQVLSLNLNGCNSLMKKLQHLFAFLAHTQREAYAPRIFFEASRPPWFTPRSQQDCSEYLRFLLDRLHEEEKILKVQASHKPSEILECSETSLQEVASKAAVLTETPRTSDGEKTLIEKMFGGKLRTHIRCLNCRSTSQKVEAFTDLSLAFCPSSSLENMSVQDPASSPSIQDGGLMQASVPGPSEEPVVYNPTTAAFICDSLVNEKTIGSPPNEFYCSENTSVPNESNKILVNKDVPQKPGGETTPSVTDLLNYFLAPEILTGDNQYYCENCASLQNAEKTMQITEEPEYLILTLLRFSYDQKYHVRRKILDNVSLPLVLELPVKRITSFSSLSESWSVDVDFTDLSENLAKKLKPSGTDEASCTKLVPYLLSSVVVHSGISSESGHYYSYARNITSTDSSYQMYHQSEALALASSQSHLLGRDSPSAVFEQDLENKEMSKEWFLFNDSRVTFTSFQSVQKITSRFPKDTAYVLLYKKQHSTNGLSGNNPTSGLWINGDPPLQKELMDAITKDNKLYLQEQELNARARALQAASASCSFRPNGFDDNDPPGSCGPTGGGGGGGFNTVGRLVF
Experiment: median log2 fold change of GCK-ALFA target abundance (FLAG IP / Myc IP barcode read proportion) (log2 ratio); each designed protein is fused to an ALFA-tag nanobody in HEK293 cells to bring the named protein to FLAG-tagged glucokinase (GCK); Myc marks an untargeted standard; higher = target protein stabilised (more abundant)
Conditions: target protein: 3xFLAG-MCP-GCK-ALFA reporter; HEK293 landing pad (RPLP)
In short: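 Binders fused to an ALFA nanobody were recombined as a library into HEK293 landing-pad cells, which were induced with 2 μg mL^−1 doxycycline and then transfected to express a FLAG-tagged target and a Myc-tagged standard. After 48 h, circular RNA barcodes recovered by anti-FLAG and anti-Myc immunoprecipitation of lysates were reverse transcribed, amplified and sequenced. Each binder's target abundance is the median log2 ratio of FLAG to Myc barcode read proportions, from barcodes present at ≥10^−7 in both replicates, binders carrying ≥3 barcodes per replicate, a 10^−6 pseudocount and pooled replicates.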

| Binder | median log2 fold change |
| --- | --- |
| B1 | -0.416 |
| B2 | -0.879 |
| B3 | -0.418 |
| B4 | 0.491 |
| B5 | -0.277 |
| B6 | 0.0715 |
| B7 | -0.116 |
| B8 | -0.576 |
| B9 | 0.191 |
| B10 | -0.431 |
| B11 | -0.37 |
| B12 | -0.475 |
| B13 | 0.232 |
| B14 | 0.261 |
| B15 | 0.0109 |
| B16 | -0.097 |

| Binder | median log2 fold change |
| --- | --- |
| B17 | -0.316 |
| B18 | -0.467 |
| B19 | -0.63 |
| B20 | -0.00832 |
| B21 | -0.478 |
| B22 | -0.724 |
| B23 | 0.103 |
| B24 | -0.289 |
| B25 | -0.492 |
| B26 | 0.0528 |
| B27 | -0.366 |
| B28 | -0.436 |
| B29 | 0.198 |
| B30 | -0.606 |
| B31 | -0.0116 |
| B32 | 0.0575 |
